Shown is part of a subset that was picked to be rich in hits.
S1P2 agonist = S1P2 receptor agonists, primary screen, cell-based; Sphingosine 1-phosphate receptor 2 (Homo sapiens), O95136; S1P2-expressing cell line, agonist reporter read-out; activation, % at 4.5 µM; 97,000 tested, 0.46% active; AID 729, 2007; in the data active means activation above about 16%
Target sequence (O95136 whole entry, looked up): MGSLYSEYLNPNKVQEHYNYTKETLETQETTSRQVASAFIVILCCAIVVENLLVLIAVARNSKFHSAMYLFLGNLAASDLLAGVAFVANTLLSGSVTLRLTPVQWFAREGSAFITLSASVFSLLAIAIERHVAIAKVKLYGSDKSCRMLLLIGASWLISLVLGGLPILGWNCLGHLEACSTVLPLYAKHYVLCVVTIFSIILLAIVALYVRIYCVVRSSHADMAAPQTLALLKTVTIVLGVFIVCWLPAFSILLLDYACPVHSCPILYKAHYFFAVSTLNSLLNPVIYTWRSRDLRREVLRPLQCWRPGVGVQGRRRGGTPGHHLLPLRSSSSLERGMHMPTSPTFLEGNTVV
PostGolgi yeast = phenotypic screen on post-Golgi transport, primary screen. post-Golgi transport phenotypic cell assay. inhibition, % at 10 µM. 98,000 tested, 0.9% active. AID 739, 2007;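 further: yeast cells grown in 1536-well plates; yeast grown about 18 h at 30C before absorbance read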
S1P2 blocker = human S1P2 receptor antagonists, primary screen, cell-based; Sphingosine 1-phosphate receptor 2 (Homo sapiens), O95136; cell-based S1P2 antagonist assay, inhibition at 5 uM; inhibition, % at 5 µM; 97,000 tested, 0.21% active; AID 736, 2007; in the data active means inhibition above about 45%;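 further: CRE beta-lactamase reporter cells expressing human S1P2 stimulated with S1P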
GALR2 antag = GALR2 antagonists in receptor-expressing cells, primary screen; antagonist mode; inhibition, % at 4 µM; 140,000 tested, 0.39% active; in the data active means inhibition above about 27%;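 further: cells stimulated with galanin 1-16 at roughly its EC80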
GALR2 ag = GALR2 receptor agonists, primary screen, cell-based | 140,000 tested, 0.48% active | GALR2-expressing cells, agonist activation read-out | activation, % (test concentration not listed); in the data active means activation above about 5%, passing the limit was not always enough
PostGolgi ctrl = growth inhibition of yeast control strain, primary screen, counter-screen for post-Golgi transport modulator project | efflux-deficient yeast background strain, growth absorbance A615, 16 h | inhibition, % at 10 µM | 98,000 tested, 5% active
Large screens that a line does not name were inactive; ! = a repeat was not active. Unless noted, no stated cut-off is given here; in the data, active means inhibition above about 30%; inactive means the rest.

O=C(Cn1cncc1-c1ccc([N+](=O)[O-])cc1)Nc1ccccc1F	none (no result: S1P2 agonist, PostGolgi yeast, S1P2 blocker, PostGolgi ctrl)
CCOC(=O)CSc1nnc(CNc2cccc(Cl)c2)n1-c1ccccc1	none
Cc1ccccc1CSc1nnc(-c2ccco2)n1Cc1ccco1	PostGolgi ctrl 39
O=C(Cc1coc2ccc3ccccc3c12)NCc1ccccc1	none
Cc1cccc(N(CC(O)CON=C2c3ccccc3-c3ccccc32)S(C)(=O)=O)c1 (configuration not stated)	PostGolgi ctrl 40.5
COc1ccc(-n2c(=O)c3ccccc3n(CC(=O)NC3CCCC3)c2=O)cc1	PostGolgi ctrl 37
O=C(NCCN1CCOCC1)c1csc2c1CCCC2	none
Cc1ccc(OCCN2C(=O)S/C(=C\c3ccc(C)o3)C2=O)cc1	none (no result: S1P2 agonist, PostGolgi yeast, S1P2 blocker, PostGolgi ctrl)
CCc1cccc(OCCCn2ccnc2)c1	none (no result: S1P2 agonist, PostGolgi yeast, S1P2 blocker, PostGolgi ctrl)
CCn1c(CSc2nc3ccccc3s2)nnc1SCC(=O)c1ccc(O)c(O)c1	none
COc1ccccc1-n1c(=S)sc2c(=O)n(Cc3ccco3)c(SC)nc21	PostGolgi ctrl 45 (no result: S1P2 agonist, S1P2 blocker)
Brc1ccc2c(c1)OCCOCCOc1cc(Br)ccc1OCCOCCOCCO2	PostGolgi ctrl 68
CCc1cc2c(=O)n(Cc3ccco3)c(SCC(=O)N3CCCc4ccccc43)nc2s1	none
Cc1ccc(-c2cn(-c3ccccc3)c(SCC(=O)NC3CCS(=O)(=O)C3)n2)cc1C (configuration not stated)	none (no result: S1P2 agonist, PostGolgi yeast, S1P2 blocker, PostGolgi ctrl)
Cc1ccc(S(=O)(=O)Cc2ccc(C(=O)N3CCN(c4cc(C)ccc4C)CC3)o2)cc1	PostGolgi ctrl 37
O=C(Nc1cccc(NC(=O)c2ccc(-c3ccc(Br)cc3)o2)c1)c1ccco1	none (no result: PostGolgi yeast, PostGolgi ctrl)
COC(=O)CSc1nnc(CNc2ccc(Cl)cc2)n1Cc1ccccc1	PostGolgi yeast 65, PostGolgi ctrl 46
COc1ccc(-c2noc(C3CCCN(S(=O)(=O)c4cccc(Cl)c4C)C3)n2)cc1OC (configuration not stated)	PostGolgi ctrl 50
COc1ccc(S(=O)(=O)NCCOc2ccccc2)cc1OC	PostGolgi ctrl 33
CCc1cc2c(=O)n(Cc3ccco3)c(SCc3c(C)noc3C)nc2s1	PostGolgi ctrl 33
CCCCc1ccc(NS(=O)(=O)c2cccs2)cc1	PostGolgi ctrl 37
O=C(NC1CCCC1)C(c1ccsc1)N(CCc1ccccc1)C(=O)Cc1cccs1 (configuration not stated)	GALR2 ag 6.0 (no result: S1P2 agonist, PostGolgi yeast, S1P2 blocker, PostGolgi ctrl)
Cc1ccccc1-c1nnc(SCc2ccc(F)cc2)o1	PostGolgi ctrl 35
N#C/C(=N\Nc1ccc(Cl)cc1)C(=O)c1ccccc1	PostGolgi ctrl 79
COc1cc(NC(=O)c2cccs2)c(C(=O)OCC(=O)NCc2ccccc2)cc1OC	none
COc1cc(NC(=O)C2CCCN(c3ncccn3)C2)cc(OC)c1 (configuration not stated)	none (no result: PostGolgi yeast, PostGolgi ctrl)
CCOC(=O)Cn1nnc2c(sc3nc4c(c(-c5ccc(Cl)cc5)c32)CCC4)c1=O	PostGolgi ctrl 34
C=CCc1ccc(OCC(O)CN2CCC(Cc3ccccc3)CC2)c(OC)c1 (configuration not stated)	PostGolgi yeast 98, PostGolgi ctrl 63
CCOC(=O)c1c(NS(=O)(=O)Cc2ccccc2)sc2c1CCCC2	PostGolgi ctrl 36
Cn1c(N)c(C(=O)COC(=O)CNS(=O)(=O)c2ccc(Cl)c(Cl)c2)c(=O)n(C)c1=O	none (no result: S1P2 agonist, PostGolgi yeast, S1P2 blocker, PostGolgi ctrl)
Cc1ccc(-c2nc3ccccc3s2)cc1S(=O)(=O)N1CCCC1	PostGolgi ctrl 31
CCCCOc1ccc(S(=O)(=O)Nc2cc(OC)ccc2OC)cc1	PostGolgi ctrl 51
O=C(O)c1ccoc1CN1CCCCC1	none (no result: PostGolgi yeast, PostGolgi ctrl)
Cc1ccnc(NC(=O)c2cccc(NS(=O)(=O)c3ccccc3C)c2)c1	none
CCOc1ccccc1NC(=O)C1CCCN(S(=O)(=O)c2ccc(OC)c(C)c2)C1 (configuration not stated)	PostGolgi ctrl 31.4
COC(=O)c1c[nH]n2c(=O)cc(CCl)nc12	none
Cc1cc2cc(C)c3nnc(SCC(=O)N4CCCc5ccccc54)n3c2cc1C	PostGolgi ctrl 30
O=C1c2ccccc2C(=O)N1CCSc1nnc(-c2ccco2)n1Cc1ccccc1	PostGolgi ctrl 37
O=c1c2cccc3c2c(nn1CN1CCOCC1)-c1ccccc1-3	PostGolgi yeast 41
CCOc1ccc(NC(=O)C(=O)N/N=C\c2ccc(CNS(=O)(=O)c3ccccc3)o2)cc1	GALR2 ag 5.7 (no result: S1P2 agonist, PostGolgi yeast, S1P2 blocker, PostGolgi ctrl)
COCCNc1nc(SCc2ccccc2)nc2sc3c(c12)CCC3	none
COC(=O)C1CCN(S(=O)(=O)Cc2ccccc2)CC1	none
O=C(Nc1ccc(N2CCOCC2)cc1)Nc1ccc2nc(-c3ccco3)c(-c3ccco3)nc2c1	GALR2 antag 31.7
Cc1cc(C)c2nc(C(F)(F)F)c(C#N)c(N)c2c1	none
Cc1ccc(C(=O)CC(=O)c2cc(Cl)ccc2O)cc1	PostGolgi ctrl 33
CCOc1cc(C)c(S(=O)(=O)Nc2ccc(F)cc2)cc1C	PostGolgi ctrl 52
CCCn1c(=O)c2ccccc2n2c(SCc3c(C(=O)OCC)oc4ccccc34)nnc12	PostGolgi ctrl 51
O=C(Nc1ccc(Cl)cn1)C1CCCN1S(=O)(=O)c1cccc2ccccc12 (configuration not stated)	PostGolgi ctrl 50
Cc1nn(-c2ccccc2)c(C)c1/C=N/O	none
CC(CO)Nc1nc(SCc2ccccc2)nc2sc3c(c12)CCC3 (configuration not stated)	PostGolgi ctrl 50
CC1C/C(=N/N=C2/NC(=O)CS2)CC(C)(C)C1 (configuration not stated)	PostGolgi ctrl 34
COC(=O)Oc1ccc(/C=N/NC(=O)CSCc2ccccc2Br)cc1OC	none
Cc1ccc(-n2c(O)c(/C=N/n3cnnc3)c3ccccc3c2=O)cc1	PostGolgi ctrl 34!
Cc1cc(Br)ccc1OCCCCNCCO	S1P2 agonist 69
O=C(OCCN1CCN(c2ncc(C(F)(F)F)cc2Cl)CC1)c1ccc(Cl)cc1	PostGolgi ctrl 31
CCOC(=O)C1=C(C)NC(SCC(=O)Nc2nc(C)cs2)=C(C#N)C1c1cccs1 (configuration not stated)	S1P2 agonist 20, GALR2 ag 22
CCOc1ccc(-c2[nH]ncc2Oc2ccccc2OC)c(O)c1	none
CCCN(CCC)C(=O)CC(c1ccccc1)c1cc(Br)ccc1O (configuration not stated)	PostGolgi ctrl 47
COc1ccc(Cl)cc1C(=O)CSc1nnnn1C1CCCC1	PostGolgi ctrl 35
COc1ccc(-c2csc(Cc3nnc4n3CCCCC4)n2)cc1	none

Bioassay records as filed in PubChem.
